The record followed here is ChEMBL document CHEMBL4513216, “Probing the Open Global Health Chemical Diversity Library for Multistage-Active Starting Points for Next-Generation Antimalarials” (ACS Infect Dis, 2020).

The structures appear in SMILES notation. Hit rate of the full screen: of about 69,000 compounds, about 8,600 (12%) showed an effect of 50% or more. The entries come from a sample that favours strong results as a whole.

For this test, the system named is Plasmodium berghei. Briefly: Screen against P. berghei liver stage (PbLuc), transformed with Luciferase, at 10uM. As to conditions: tested at 10 uM. The format is functional, HepG2.
In the case of `Cc1nc(-c2ccccc2)n(CC(=O)NC2CCCCC2)n1`, the INHIBITION is recorded as 37.4%.
As for `CN(C)C(=O)[C@H]1CO[C@H]2CCN(c3ncc(F)cn3)C[C@H]2C1`, the figure is 34.2%; as for `Cc1nc(COCc2cnc3n2CCN(C2CCC2)C3C)cs1` (centres undefined), -12.6%; as for `Cc1ccc(S(=O)(=O)Nc2cnn(C3CCOCC3)c2)cc1C`, -52.5%.
In the case of `CN1C[C@H](c2ccccc2)[C@H]2CN(C(=O)Cc3cccc(O)c3)CC[C@H]21` it was 43.7%.
As for `CN(CC(=O)N1CCC(N(C)c2ccccc2)CC1)c1cnccn1`, the figure is 9.9%.
In the case of `CCN(CC)C(=O)CN(C)Cc1nc2c(cnn2C)c(=O)[nH]1`, the INHIBITION amounted to 37.2%.
Consider `CNC(=O)[C@@H](C1CCCCC1)N1CCC[C@H]1C(=O)NCCN1CCCC1`, for which the INHIBITION is recorded as 0.112%.
In the case of `Fc1ccccc1CN1CCC[C@H](Cn2nnc(-c3cccs3)n2)C1` it was 21.6%; in that of `NC(=O)c1cc(-c2cccc(C(=O)O)c2)cs1`, 29.8%; in that of `Cc1ncnc(NCC(C)N(C)c2ccccc2)c1C` (centres undefined), 68.6%.
For `CCC[C@@H]1CN(Cc2ccccc2-c2ccco2)C[C@H]1NC(C)=O`, the INHIBITION is given as -20%.
As for `COC(=O)c1ccc(C(=O)N2CCCC(Nc3ccc(F)cc3)C2)cc1` (centres undefined), the figure is -6.88%; as for `NC(=O)CN(Cc1ncc(-c2ccc(Cl)cc2)o1)C1CCCC1`, -46.6%.
In the case of `CC(c1ccon1)N(C)C(=O)C1CCN(C(=O)C2CC2)CC1` (centres undefined) it was 34%; in that of `C=C(C)CN1CCC(NC(=O)NCCc2cccc(C(N)=O)c2)CC1`, 57.3%.
In the case of `CCOc1ccc(C(C)NC(=O)N2CCC(C(N)=O)CC2)cc1OC` (centres undefined), the INHIBITION is recorded as 47.4%.
In the case of `CC(C)=CCC1(C(=O)O)CCCN(CCC(=O)NC2CC2)C1` (centres undefined) it was 61.8%; in that of `CCn1ccc(CN(C)C(=O)CSc2nnc(N)s2)n1`, 22.6%.
As to `CN1CCCC(CCC(=O)NCCCn2ncc3ccccc32)C1` (centres undefined), the INHIBITION is listed as 17%.
As for `O=C([C@@H]1CN(Cc2nccs2)C[C@H]2OCC[C@H]21)N1CCOCC1`, the figure is 14%; as for `CCN(CC)C(=O)[C@@H]1C[C@@H](n2cc(-c3ccccn3)nn2)CN1`, 85.4%.
As to `Cc1cc2c(cc1NC(N)=O)OCO2`, the INHIBITION came to 43.2%.
Take `Cc1ccc(C2COCCN2C(=O)c2ccc(C#N)cc2)o1` (centres undefined): the INHIBITION turned out to be 32%.
In the case of `Cn1ccnc1CN1CCC2(CC1)CCN(c1ccccc1)C2=O` it was 16.6%; in that of `Cn1cnc2c1C(COCC1CC1)CN(Cc1ccc3c(c1)OCO3)C2` (centres undefined), 63.5%.
As for `CN(Cc1cncnc1)[C@@H]1CN(C(=O)C2CC2)[C@@H]2CCCO[C@H]12`, the figure is -7.7%; as for `CC(=O)NCC1CCN(CC2CCOc3ccccc3C2)CC1` (centres undefined), 37.8%.
As for `Cc1cc(C(=O)NCC(c2ccccc2Cl)N2CCOCC2)on1` (centres undefined), the figure is 1.7%.
Take `CC(C)Oc1ncccc1CNC(=O)N1CCC(C(N)=O)C1` (centres undefined): the INHIBITION was determined as 40.3%.
As for `CC(C)Oc1ncc(C(=O)N2CCC(NC(=O)C3CC3)CC2)cc1Cl`, the figure is -13.2%; as for `CN(Cc1noc2c1CCCC2)C(=O)Nc1ccc2oc(=O)n(C)c2c1`, 36.4%; as for `Cc1nn(C)c(C)c1CC(=O)N1CCCC(CNS(C)(=O)=O)C1` (centres undefined), 50.2%.
In the case of `CN(C)CCCN(Cc1ccco1)Cc1ccnn1C1CCCCO1` (centres undefined), the INHIBITION is recorded as -0.232%.
